Measured values: the supplement of paper PMC10849652
The full data set covers some 8,800 targets. This sample favours those with a hit. About 0.5% of all pairs of compound and target were hits. A number with no mark means an inactive call.

How the values were obtained:
Experiment in all cases: log2 fold change, soluble protein after heating vs DMSO (PISA); higher = thermal stabilisation; K562 lysate, 10 uM; active = over 0.2 and 3.5 SD of the protein, either way, in both replicates (recomputed)
vemurafenib = compound: CCCS(=O)(=O)Nc1ccc(F)c(C(=O)c2c[nH]c3ncc(-c4ccc(Cl)cc4)cc23)c1F [vemurafenib]
How it was run: (§1)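 The values are log-two fold changes in thermal stability compared with solvent controls and come from duplicates. They were obtained by TMTpro 16plex LC-MS/MS, with channel sums equalised, on the supernatant after 21,000xg for 90 min. That supernatant came from crude K562 extract at 1 mg/mL protein treated with 10 μM compound for 30 min, heated for 3 min across 48°C-58°C, pooled and brought to 0.5% NP-40 at 4°C.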

[1] = compound: CCCS(=O)(=O)Nc1ccc(F)c(C(=O)c2c[nH]c3ncc(Cl)cc23)c1F
How it was run: as §1

barasertib = compound: CCN(CCCOc1ccc2c(Nc3cc(CC(=O)Nc4cccc(F)c4)[nH]n3)ncnc2c1)CCOP(=O)(O)O [barasertib]
How it was run: as §1

[2] = compound: CC[C@@H]1C(=O)N(C)c2cnc(Nc3ccc(C(=O)NC4CCN(C)CC4)cc3OC)nc2N1C1CCCC1
How it was run: as §1

volasertib = compound: CC[C@@H]1C(=O)N(C)c2cnc(Nc3ccc(C(=O)N[C@H]4CC[C@H](N5CCN(CC6CC6)CC5)CC4)cc3OC)nc2N1C(C)C [volasertib]
How it was run: as §1

[3] = compound: CCn1c(C(=O)N(C2CC2)C2CC2)cc2c3c(ncn3C)c(Nc3cc(C)n(C)n3)nc21
How it was run: as §1

[4] = compound: CCn1cc(-c2ccnc3[nH]c(-c4cccc(CN(C)C)c4)cc23)c(-c2ccc(NC(=O)N(C)C)cc2)n1
How it was run: as §1

[5] = compound: CN1CCC(CNc2ccc3ncc(-c4cccc(OC(F)(F)F)c4)n3n2)CC1
How it was run: as §1

saracatinib = compound: CN1CCN(CCOc2cc(OC3CCOCC3)c3c(Nc4c(Cl)ccc5c4OCO5)ncnc3c2)CC1 [saracatinib]
How it was run: as §1

sotrastaurin = compound: CN1CCN(c2nc(C3=C(c4c[nH]c5ccccc45)C(=O)NC3=O)c3ccccc3n2)CC1 [sotrastaurin]
How it was run: as §1

alvocidib = compound: CN1CC[C@H](c2c(O)cc(O)c3c(=O)cc(-c4ccccc4Cl)oc23)[C@H](O)C1 [alvocidib]
How it was run: as §1

Tubastatin A = compound: CN1CCc2c(c3ccccc3n2Cc2ccc(C(=O)NO)cc2)C1 [Tubastatin A]
How it was run: as §1

[6] = compound: CNC(=O)C1=CC=CC=C1NC2=NC(=NC=C2Cl)NC3=C(C=C(C=C3)N4CCOCC4)OC
How it was run: as §1

defactinib = compound: CNC(=O)c1ccc(Nc2ncc(C(F)(F)F)c(NCc3nccnc3N(C)S(C)(=O)=O)n2)cc1 [defactinib]
How it was run: as §1

[7] = compound: CNc1nc(-c2ccc3c(N)n[nH]c3c2)cc(N2C[C@@H](C(=O)NC3CCCCC3)CC[C@H]2C)n1
How it was run: as §1

encorafenib = compound: COC(=O)N[C@@H](C)CNc1nccc(-c2cn(C(C)C)nc2-c2cc(Cl)cc(NS(C)(=O)=O)c2F)n1 [encorafenib]
How it was run: as §1

[8] = compound: COC(=O)[C@H](CCSC)NC(=O)C1=C(C=C(C=C1)NC[C@H](CS)N)C2=CC=CC=C2
How it was run: as §1

alisertib = compound: COc1cc(Nc2ncc3c(n2)-c2ccc(Cl)cc2C(c2c(F)cccc2OC)=NC3)ccc1C(=O)O [alisertib]
How it was run: as §1

[9] = compound: COc1cc2nc(-c3cc(F)ccc3O)nc(N[C@@H]3CNC[C@H]3C(C)(C)O)c2cc1OC
How it was run: as §1

gefitinib = compound: COc1cc2ncnc(Nc3ccc(F)c(Cl)c3)c2cc1OCCCN1CCOCC1 [gefitinib]
How it was run: as §1

Chain of UniProt Q9NVH2 (Q9NVH2 whole entry, looked up): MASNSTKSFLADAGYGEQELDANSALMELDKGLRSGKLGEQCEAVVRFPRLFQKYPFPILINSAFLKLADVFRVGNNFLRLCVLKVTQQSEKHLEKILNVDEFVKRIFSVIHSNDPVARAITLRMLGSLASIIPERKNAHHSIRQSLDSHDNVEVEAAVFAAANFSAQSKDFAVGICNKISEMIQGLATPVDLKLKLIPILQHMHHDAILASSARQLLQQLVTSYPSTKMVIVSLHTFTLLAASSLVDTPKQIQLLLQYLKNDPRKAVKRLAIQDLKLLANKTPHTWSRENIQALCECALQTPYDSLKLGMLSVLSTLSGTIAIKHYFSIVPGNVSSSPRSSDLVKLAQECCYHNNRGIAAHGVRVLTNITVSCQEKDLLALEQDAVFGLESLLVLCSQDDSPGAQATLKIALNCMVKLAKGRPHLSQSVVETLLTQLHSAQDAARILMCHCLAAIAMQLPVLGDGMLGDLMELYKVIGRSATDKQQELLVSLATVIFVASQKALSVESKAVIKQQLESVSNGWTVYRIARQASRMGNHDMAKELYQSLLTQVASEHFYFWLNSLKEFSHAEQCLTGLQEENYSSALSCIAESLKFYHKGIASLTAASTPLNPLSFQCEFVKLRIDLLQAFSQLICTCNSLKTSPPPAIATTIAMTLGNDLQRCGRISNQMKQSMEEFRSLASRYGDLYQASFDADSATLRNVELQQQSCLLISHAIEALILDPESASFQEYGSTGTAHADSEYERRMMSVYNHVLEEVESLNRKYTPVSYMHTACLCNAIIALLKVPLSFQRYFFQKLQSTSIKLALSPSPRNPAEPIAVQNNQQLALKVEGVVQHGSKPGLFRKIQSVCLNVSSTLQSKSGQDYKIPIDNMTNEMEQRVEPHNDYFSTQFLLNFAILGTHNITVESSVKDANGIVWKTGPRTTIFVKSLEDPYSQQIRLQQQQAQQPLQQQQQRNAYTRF
Chain of UniProt Q1KMD3 (Q1KMD3 whole entry, looked up): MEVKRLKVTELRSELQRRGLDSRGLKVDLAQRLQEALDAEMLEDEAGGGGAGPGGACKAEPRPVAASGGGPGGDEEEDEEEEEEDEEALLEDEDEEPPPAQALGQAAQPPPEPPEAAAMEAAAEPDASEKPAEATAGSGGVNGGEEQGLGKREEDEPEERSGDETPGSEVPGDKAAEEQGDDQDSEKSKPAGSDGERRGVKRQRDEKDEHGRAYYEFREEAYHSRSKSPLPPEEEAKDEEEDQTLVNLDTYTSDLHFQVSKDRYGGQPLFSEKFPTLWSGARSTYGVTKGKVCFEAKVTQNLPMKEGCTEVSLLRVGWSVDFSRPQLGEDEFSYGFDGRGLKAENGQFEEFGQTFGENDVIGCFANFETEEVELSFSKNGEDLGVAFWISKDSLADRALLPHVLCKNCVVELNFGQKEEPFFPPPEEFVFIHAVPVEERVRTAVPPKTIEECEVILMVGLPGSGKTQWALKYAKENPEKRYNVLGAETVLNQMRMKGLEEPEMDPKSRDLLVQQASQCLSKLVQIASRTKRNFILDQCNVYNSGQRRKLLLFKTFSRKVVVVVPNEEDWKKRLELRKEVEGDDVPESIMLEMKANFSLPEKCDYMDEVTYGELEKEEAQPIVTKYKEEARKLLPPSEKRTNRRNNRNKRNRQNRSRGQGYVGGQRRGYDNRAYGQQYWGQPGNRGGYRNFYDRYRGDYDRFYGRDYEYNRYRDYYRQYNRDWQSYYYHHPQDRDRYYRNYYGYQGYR
Chain of UniProt Q8IY47 (Q8IY47 whole entry, looked up): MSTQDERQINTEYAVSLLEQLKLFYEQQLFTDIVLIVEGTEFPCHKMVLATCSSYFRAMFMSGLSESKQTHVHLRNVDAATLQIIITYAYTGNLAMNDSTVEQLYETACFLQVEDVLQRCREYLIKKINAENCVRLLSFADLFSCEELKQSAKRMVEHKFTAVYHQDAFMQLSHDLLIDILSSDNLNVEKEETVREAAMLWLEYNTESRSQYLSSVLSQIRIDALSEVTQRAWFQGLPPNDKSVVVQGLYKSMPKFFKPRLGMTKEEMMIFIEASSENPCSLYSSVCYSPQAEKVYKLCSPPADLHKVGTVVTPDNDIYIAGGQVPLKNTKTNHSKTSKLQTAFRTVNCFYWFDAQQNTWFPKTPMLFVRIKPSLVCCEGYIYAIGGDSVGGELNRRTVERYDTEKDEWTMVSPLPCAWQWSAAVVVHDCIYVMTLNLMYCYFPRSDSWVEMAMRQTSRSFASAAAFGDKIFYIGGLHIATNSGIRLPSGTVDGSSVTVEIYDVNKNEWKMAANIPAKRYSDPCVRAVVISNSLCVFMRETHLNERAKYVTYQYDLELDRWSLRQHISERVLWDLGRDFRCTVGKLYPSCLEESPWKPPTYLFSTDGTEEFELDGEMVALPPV
Chain of UniProt Q8IU81 (Q8IU81 whole entry, looked up): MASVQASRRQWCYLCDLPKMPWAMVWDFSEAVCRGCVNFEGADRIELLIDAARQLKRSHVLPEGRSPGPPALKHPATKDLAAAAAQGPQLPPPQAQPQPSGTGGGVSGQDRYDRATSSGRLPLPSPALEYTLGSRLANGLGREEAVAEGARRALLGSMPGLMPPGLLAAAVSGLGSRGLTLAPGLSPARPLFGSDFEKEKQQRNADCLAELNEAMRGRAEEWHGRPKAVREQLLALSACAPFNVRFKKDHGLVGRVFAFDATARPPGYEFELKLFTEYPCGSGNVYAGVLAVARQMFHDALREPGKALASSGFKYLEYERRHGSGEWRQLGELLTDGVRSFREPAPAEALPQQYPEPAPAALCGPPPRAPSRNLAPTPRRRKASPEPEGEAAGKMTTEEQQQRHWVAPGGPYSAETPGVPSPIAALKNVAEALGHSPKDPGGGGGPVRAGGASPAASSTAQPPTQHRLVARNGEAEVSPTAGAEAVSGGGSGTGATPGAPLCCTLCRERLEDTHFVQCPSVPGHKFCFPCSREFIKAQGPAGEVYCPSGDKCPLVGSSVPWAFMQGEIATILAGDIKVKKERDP
Chain of UniProt Q01581 (Q01581 whole entry, looked up): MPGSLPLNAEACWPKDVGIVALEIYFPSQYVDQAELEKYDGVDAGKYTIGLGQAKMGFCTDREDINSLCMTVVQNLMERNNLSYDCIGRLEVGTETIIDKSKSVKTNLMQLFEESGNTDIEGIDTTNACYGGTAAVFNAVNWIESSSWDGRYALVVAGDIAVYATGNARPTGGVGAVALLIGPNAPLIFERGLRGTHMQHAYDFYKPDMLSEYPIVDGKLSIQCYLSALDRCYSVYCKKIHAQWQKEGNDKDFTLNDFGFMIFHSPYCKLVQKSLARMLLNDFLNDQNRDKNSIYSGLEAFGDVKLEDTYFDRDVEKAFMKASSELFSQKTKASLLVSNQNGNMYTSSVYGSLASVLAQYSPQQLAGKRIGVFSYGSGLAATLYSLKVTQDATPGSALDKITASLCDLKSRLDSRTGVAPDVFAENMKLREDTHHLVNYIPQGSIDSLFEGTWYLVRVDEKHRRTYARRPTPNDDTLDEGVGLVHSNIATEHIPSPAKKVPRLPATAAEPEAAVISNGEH
Chain of UniProt P16278 (P16278 whole entry, looked up): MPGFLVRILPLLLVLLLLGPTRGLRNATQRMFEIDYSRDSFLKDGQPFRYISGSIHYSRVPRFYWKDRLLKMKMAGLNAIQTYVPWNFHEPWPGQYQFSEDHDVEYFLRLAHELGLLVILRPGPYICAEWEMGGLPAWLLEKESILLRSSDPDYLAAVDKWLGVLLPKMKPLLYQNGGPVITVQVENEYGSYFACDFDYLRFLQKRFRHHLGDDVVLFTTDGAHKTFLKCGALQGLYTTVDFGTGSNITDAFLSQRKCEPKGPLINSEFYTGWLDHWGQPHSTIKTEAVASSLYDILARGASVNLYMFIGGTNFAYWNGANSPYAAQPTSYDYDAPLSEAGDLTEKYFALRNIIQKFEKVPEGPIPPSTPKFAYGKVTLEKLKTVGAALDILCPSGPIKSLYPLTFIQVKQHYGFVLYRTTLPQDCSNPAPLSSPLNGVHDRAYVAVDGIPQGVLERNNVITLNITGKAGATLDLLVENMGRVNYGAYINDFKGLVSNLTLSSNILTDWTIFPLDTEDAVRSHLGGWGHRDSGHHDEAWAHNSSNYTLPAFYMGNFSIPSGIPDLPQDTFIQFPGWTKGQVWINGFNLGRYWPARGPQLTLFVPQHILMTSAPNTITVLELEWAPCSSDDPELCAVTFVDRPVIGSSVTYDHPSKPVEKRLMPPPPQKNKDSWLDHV
Chain of UniProt P49915 (P49915 whole entry, looked up): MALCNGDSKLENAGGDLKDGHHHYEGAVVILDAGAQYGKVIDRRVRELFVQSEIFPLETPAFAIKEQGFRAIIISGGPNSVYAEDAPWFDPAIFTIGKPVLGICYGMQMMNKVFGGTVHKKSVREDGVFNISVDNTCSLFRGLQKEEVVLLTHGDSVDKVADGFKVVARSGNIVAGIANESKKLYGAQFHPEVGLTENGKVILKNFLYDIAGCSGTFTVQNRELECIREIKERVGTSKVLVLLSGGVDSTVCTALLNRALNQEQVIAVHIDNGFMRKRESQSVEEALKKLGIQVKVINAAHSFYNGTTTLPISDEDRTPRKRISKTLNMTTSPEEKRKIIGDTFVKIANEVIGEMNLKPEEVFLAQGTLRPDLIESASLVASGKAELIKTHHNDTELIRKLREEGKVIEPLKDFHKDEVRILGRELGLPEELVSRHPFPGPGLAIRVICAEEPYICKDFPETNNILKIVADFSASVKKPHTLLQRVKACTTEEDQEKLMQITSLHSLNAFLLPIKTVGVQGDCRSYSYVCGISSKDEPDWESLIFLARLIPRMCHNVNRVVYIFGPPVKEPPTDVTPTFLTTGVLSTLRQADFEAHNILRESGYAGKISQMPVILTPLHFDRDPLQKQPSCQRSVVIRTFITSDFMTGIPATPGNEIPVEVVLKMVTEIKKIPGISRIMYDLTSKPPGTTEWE
Chain of UniProt P26583 (P26583 whole entry, looked up): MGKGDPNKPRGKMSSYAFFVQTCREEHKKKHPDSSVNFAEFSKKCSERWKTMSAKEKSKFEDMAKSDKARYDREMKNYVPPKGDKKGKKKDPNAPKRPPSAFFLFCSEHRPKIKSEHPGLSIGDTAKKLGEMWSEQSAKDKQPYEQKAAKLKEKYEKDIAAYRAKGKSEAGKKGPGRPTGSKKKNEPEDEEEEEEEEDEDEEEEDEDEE

Target	log2 fold change (vemurafenib)	log2 fold change [1]	log2 fold change (barasertib)	log2 fold change [2]	log2 fold change (volasertib)	log2 fold change [3]	log2 fold change [4]	log2 fold change [5]	log2 fold change (saracatinib)	log2 fold change (sotrastaurin)	log2 fold change (alvocidib)	log2 fold change (Tubastatin A)	log2 fold change [6]	log2 fold change (defactinib)	log2 fold change [7]	log2 fold change (encorafenib)	log2 fold change [8]	log2 fold change (alisertib)	log2 fold change [9]	log2 fold change (gefitinib)
INTS3 (UniProt Q68E01)	0.038	0.02	0.05	-0.029	-0.017	-0.083	0.072	-0.018	0.049	0.015	-0.003	0.012	0.003	0.012	-0.002	-0.027	0.072	-0.031	0.005	0.047
HNRNPAB isoform 3 (UniProt Q99729)	0.018	-0.001	-0.003	0.033	0.019	0.011	-0.096	-0.004	0.027	-0.013	-0.018	0.021	-0.018	0.017	0.043	-0.012	-0.016	-0.035	0	0.03
INTS7 (UniProt Q9NVH2)	-0.059	-0.058	0.335	-0.073	0.013	0.028	0.027	0.039	0.005	-0.057	-0.012	0.008	-0.025	-0.125	-0.017	0.067	0.017	-0.022	-0.018	0.028
GSTP1 (UniProt P09211)	-0.007	-0.017	0.008	0.003	0.034	0.324 (active)	-0.059	0.021	0	-0.002	0.04	-0.057	-0.017	0.008	-0.036	-0.052	0.061	0.037	-0.008	0.007
GLB1 (UniProt P16278)	-0.034	0.012	-0.029	0.02	-0.045	-0.017	-0.066	0.019	-0.032	0.043	-0.042	-0.032	0.005	0.006	0.055	-0.036	0.327 (active)	0.022	0.007	-0.015
HMGB2 (UniProt P26583)	0.003	0.017	-0.019	0.037	0.014	0.018	0.283 (active)	-0.273 (active)	0.007	-0.04	0.134	0.027	0.023	0.003	0.016	-0.006	-0.081	-0.044	-0.022	-0.028
HMBOX1 isoform 5 (UniProt Q6NT76)	0.028	-0.086	-0.001	0.122	-0.059	-0.038	-0.043	-0.071	-0.003	-0.013	-0.078	-0.003	-0.005	0.012	0.066	-0.037	-0.016	-0.156	0.02	-0.091
IRF2BP1 (UniProt Q8IU81)	0.015	0.023	-0.003	0.026	-0.088	0.014	0.037	-0.06	0	0.01	-0.029	-0.047	0.095	0.045	0.091	0.025	0.117	0.042	0.038	-0.003
HNRNPUL2 (UniProt Q1KMD3)	0.024	0.017	0.038	0.005	-0.009	-0.012	-0.029	0.008	0.029	0.04	-0.001	0.007	0.004	0.002	-0.009	-0.023	0.105	0.009	0.019	-0.023
HADHB (UniProt P55084)	-0.019	-0.004	-0.124	0.047	0.099	-0.005	-0.001	0.074	0.012	-0.069	-0.046	0.033	0.081	-0.065	-0.03	-0.058	0.072	-0.019	-0.019	0.022
GMPS (UniProt P49915)	-0.006	-0.011	-0.008	-0.05	-0.046	-0.011	0.128	-0.047	0.014	-0.005	0.04	-0.065	-0.009	0.014	-0.025	-0.022	0.025	0.005	-0.003	-0.026
GNL3 (UniProt Q9BVP2)	0.051	0.041	0.032	-0.078	0.004	-0.07	0.129	-0.066	0.004	0.013	0.023	0.008	0.055	-0.002	0.038	0.014	0.252 (active)	-0.006	0.033	-0.029
KDM1A (UniProt O60341)	0.021	0.004	0.014	-0.011	-0.046	-0.011	-0.065	-0.016	-0.001	0.005	-0.034	-0.067	-0.023	-0.003	0.013	0.003	0.095	0.012	0.001	0.006
KBTBD2 (UniProt Q8IY47)	-0.035	0.006	0.022	-0.018	0.013	-0.181	-0.166	0.06	0.031	-0.03	-0.073	0.167	-0.009	-0.013	-0.036	0.018	-0.362 (active)	-0.053	-0.01	0.028
HDAC10 (UniProt Q969S8)	0.142	-0.093	0.009	-0.052	-0.056	-0.117	-0.026	0.02	-0.052	-0.069	0.033	0.49 (active)	-0.075	-0.135	-0.014	0.091	0.08	0.047	-0.006	0.165
HMGCS1 (UniProt Q01581)	0.008	-0.009	-0.038	-0.003	-0.017	0.014	-0.005	0.009	0.004	-0.014	0.021	-0.073	0.004	-0.011	0.006	-0.021	0.078	0.012	-0.002	0.013
